The other results are listed elsewhere or left out. Values without a mark were called inactive.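 Rule for the calls: active = superoxide signal below 65% of the plate average of sample wells; inactive = the rest.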
experiment: superoxide lowering in aged yeast cells, confirmation, cherry picked compounds (AID 434994);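 note: cells aged with compound for 7 days at 30 degrees C before staining; 100% equals mean DHE fluorescence of all compound wells on the plate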; settings: S. cerevisiae aging, superoxide DHE fluorescence; at 10 µM; hits give low values

Compound	superoxide response (% of plate) [%]
O=C(Nc1cccc(Cl)c1Cl)c1ccccc1NC(=O)C1CC=CCC1C(=O)O (configuration not stated)	101
Cn1c(Nc2ccccc2)cc(=O)n(C)c1=O	100
O=C(CSc1ccc(-c2ccc(-n3cccn3)cc2)nn1)Nc1ccc([N+](=O)[O-])cc1	95.7
CN1CCN(c2cc3c(cc2F)c(=O)c(C(=O)O)cn3CCF)CC1	116
O=C(Nc1ccc(Br)cn1)c1ccc([N+](=O)[O-])cc1Cl	96.2
CCn1c2ccccc2c2cc(CC(N)=O)ccc21	111
Cc1ccc(C23CC4CC(CC(C(=O)NCC(=O)O)(C4)C2)C3)cc1	106
Cc1ccc(-c2nc(CS(=O)CC(=O)N3CCN(c4ncccn4)CC3)c(C)o2)cc1 (configuration not stated)	92.5
O=[N+]([O-])c1ccc2c(c1)Nc1nc3ccccc3nc1N2	82.5
Cc1ccc(-c2nc(CSCC(=O)NC3CCN(Cc4ccccc4)CC3)c(C)o2)cc1	101
O=C(CN1CCN(c2ccccn2)CC1)Nc1ccc(Br)cc1	111
CSc1sc(C(=O)NNC(=O)c2ccc(Cl)cc2)c2c1C=CCC2	104
CC(=O)NC1=NN(C(C)=O)C(C)(CCS(=O)(=O)c2ccc(Cl)c(Cl)c2)S1 (configuration not stated)	101
Cc1cc(=O)n2[nH]c(-c3cccc(Cl)c3)cc2n1	98.1
O=C(O)c1ccc(F)c(S(=O)(=O)Nc2ccccc2)c1	101
CSc1ncc(Cl)c(C(=O)Nc2cc(C)ccc2C)n1	95.3
O=C(CSCc1ccccc1)Nc1ccccc1	107
COc1ccc(C)cc1S(=O)(=O)Nc1cccc(Cl)c1Cl	96.3
O=C(O)C1CCCN1S(=O)(=O)c1ccc(Br)cc1 (configuration not stated)	105
CNC(=O)c1cccc2nc3ccccc3nc12	79.8
CC(C)(C)NC(=O)COc1ccc(CNc2ccc3[nH]c(=O)[nH]c3c2)cc1	96.2
COc1cccc(NC(=O)NCCN2CCCCC2)c1	101
